Reference: PubChem BioAssay (EPA / NIEHS)
Records with an inconclusive call do not appear. Activity calls are given as the source filed them. How the source made its calls, unless noted: active means hit-call score of the fitted dose curve at least 0.9, where 1 is the maximum; inactive means score below 0.9.

Experiments:
[1] = target: Cellular tumor antigen p53 (Homo sapiens) (UniProt P04637); experiment: TOX21_p53_BLA_p2_ratio: Tox21 HCT-116 p53 Agonism Beta-lactamase Assay, Ratio, Phase 2 (AID 2283592; active means hit-call score of the fitted dose curve at least 0.9, where 1 is the maximum)
Method in brief: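 In this cell-based reporter format, HCT116 cells were dosed with chemicals delivered from DMSO by 217-fold dilution and incubated 16 h at 37C. Emission at 460 and 530 nm after 2 h CCF4-AM loading provided the ratio, fitted upward versus DMSO.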

[2] = TOX21_p53_BLA_p3_viability: Viability Assessment in the Tox21 HCT-116 p53 Agonism Beta-lactamase Assay, Phase 3 (AID 2283593; active means hit-call score of the fitted dose curve at least 0.9, where 1 is the maximum;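 further: cells exposed to compound for 16 h before reading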)
Method in brief: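 HCT-116 cells (4000/well) rested 5 h at 37C, then got DMSO compounds by pin tool (217-fold dilution) for 16 h at 37C, 5% CO2. After the bla read, CellTiter-Glo was added and luminescence read at 30 min, room temperature.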

[3] = target: Cellular tumor antigen p53 (Homo sapiens) (UniProt P04637); experiment: TOX21_p53_BLA_p3_ratio: Tox21 HCT-116 p53 Agonism Beta-lactamase Assay, Ratio, Phase 3 (AID 2283596; active means hit-call score of the fitted dose curve at least 0.9, where 1 is the maximum)
Method in brief: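 HCT116 p53-bla cells (4000/well) given compound in DMSO (217-fold dilution) after 5 h, incubated 16 h at 37C. CCF4-AM substrate 2 h at room temperature; 460/530 nm emission ratio, gain fitted against DMSO.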

[4] = TOX21_p53_BLA_p4_viability: Viability Assessment in the Tox21 HCT-116 p53 Agonism Beta-lactamase Assay, Phase 4 (AID 2283597; active means hit-call score of the fitted dose curve at least 0.9, where 1 is the maximum;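 further: hits lower the luminescence signal meaning cytotoxicity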)
Method in brief: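 We seeded HCT116 p53 reporter cells at 4000/well and waited 5 h. We then added compounds in DMSO at a 217-fold dilution and incubated for 16 h. Viability was read as CellTiter-Glo luminescence after 30 min at RT.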

[5] = target: Cellular tumor antigen p53 (Homo sapiens) (UniProt P04637); experiment: TOX21_p53_BLA_p5_ratio: Tox21 HCT-116 p53 Agonism Beta-lactamase Assay, Ratio, Phase 5 (AID 2283599; active means hit-call score of the fitted dose curve at least 0.9, where 1 is the maximum)
Method in brief: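 HCT-116 cells carrying a p53-inducible beta-lactamase reporter were seeded at 4000 cells/well and dosed after 5 h with compound in DMSO (217-fold dilution). After 16 h at 37C, CCF4-AM substrate was added for 2 h, and the 460/530 nm emission ratio was scored as gain-of-signal versus DMSO.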

[6] = TOX21_p53_BLA_p5_viability: Viability Assessment in the Tox21 HCT-116 p53 Agonism Beta-lactamase Assay, Phase 5 (AID 2283600; active means hit-call score of the fitted dose curve at least 0.9, where 1 is the maximum)
Method in brief: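 Compounds, pinned from DMSO at 217-fold dilution, were left on the cells for 16 h. The viability endpoint was ATP content measured by CellTiter-Glo luminescence, where falling signal reflects cytotoxicity.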

[7] = target: Cellular tumor antigen p53 (Homo sapiens) (UniProt P04637); experiment: TOX21_p53_BLA_p4_ratio: Tox21 HCT-116 p53 Agonism Beta-lactamase Assay, Ratio, Phase 4 (AID 2283601; active means hit-call score of the fitted dose curve at least 0.9, where 1 is the maximum)
Method in brief: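 HCT116 cells carrying an inducible beta-lactamase reporter were plated at 4000 cells/well, rested 5 h, then exposed to compounds in DMSO (217-fold dilution) for 16 h at 37C. CCF4-AM substrate was loaded 2 h at room temperature; 460/530 nm emission ratio scored gain-of-signal versus DMSO.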

[8] = CCTE_Harrill_HTTr_Viability_MCF7: CCTE's 6-hour Cell Viability Assessment for the High-Throughput Transcriptomics (HTTr) Platform, in MCF-7 cells cultured in DMEM + 10% fetal bovine serum, Harrill Lab (AID 2284010)
Method in brief: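 MCF-7 cells in DMEM + 10% FBS, 384-well, exposed 6 h to an eight-point dilution series. Membrane integrity scored by high-content imaging of propidium iodide exclusion; bidirectional fit versus DMSO.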

[9] = CCTE_Harrill_HTTr_Apoptosis_MCF7: CCTE's 6-hour Apoptosis Assessment for the High-Throughput Transcriptomics (HTTr) Platform, in MCF-7 cells cultured in DMEM + 10% fetal bovine serum, Harrill Lab (AID 2284011)
Method in brief: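 Read-out: CellEvent Caspase 3/7 Green signal by high content imaging, gain-of-signal indicating apoptosis. MCF-7 cells, DMEM + 10% FBS, eight-point dilution series, 6 h exposure. Curves fitted bidirectionally relative to DMSO negative control.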

[10] = CCTE_Shafer_MEA_dev_firing_rate_mean: CCTE's Neural Network Formation Assay for Mean Firing Rate, Shafer Lab (AID 2284031)
Method in brief: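 Primary rat cortical neurons on 48-well MEA plates, exposed from plating day 0 with dosing renewed on DIV 5 and 9. Mean well firing rate over active electrodes, recorded days 5, 7, 9, 12, summarised as trapezoidal AUC.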

[11] = CCTE_Shafer_MEA_dev_per_burst_spike_percent: CCTE's Neural Network Formation Assay for Percent of Spikes in a Burst, Shafer Lab (AID 2284032)
Method in brief: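 Rat primary cortical neurons on 16-electrode MEA wells, dosed from plating day 0 for 12 days with renewal on DIV 5 and 9; spikes-in-bursts percentage averaged over bursting electrodes, collapsed as AUC across days 5, 7, 9, 12; loss direction versus DMSO.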

[12] = CCTE_Shafer_MEA_dev_active_electrodes_number: CCTE's Neural Network Formation Assay for Number of Active Electrodes, Shafer Lab (AID 2284040; active means hit-call score of the fitted dose curve at least 0.9, where 1 is the maximum)
Method in brief: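 Primary rat cortical neurons on 16-electrode MEA wells, exposed from day 0 through day 12 with compound renewed at DIV 5 and 9 feeds. Active electrodes (mean firing ≥5 spikes/min) counted at DIV 5, 7, 9, 12; trapezoidal AUC across days, loss-of-signal versus DMSO.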

[13] = CCTE_Shafer_MEA_dev_burst_rate: CCTE's Neural Network Formation Assay for Burst Rate, Shafer Lab (AID 2284042)
Method in brief: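 Cells plated, treated day 0; recorded DIV 5, 7, 9, 12; fed and re-treated DIV 5, 9. Endpoint: bursts per recording time, active-electrode well mean, trapezoidal AUC, fitted in decreasing direction against DMSO baseline.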

[14] = CCTE_Shafer_MEA_dev_bursting_electrodes_number: CCTE's Neural Network Formation Assay for Number of Bursting Electrodes, Shafer Lab (AID 2284043; active means hit-call score of the fitted dose curve at least 0.9, where 1 is the maximum)
Method in brief: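 Primary rat cortical neurons were cultured on PEI-coated 48-well MEA plates (16 electrodes/well) and exposed from plating through day 12, with compound renewed at feeds on DIV 5 and 9. Electrodes bursting ≥1 per 2 min were counted on DIV 5, 7, 9, 12; trapezoidal AUC taken.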

[15] = CCTE_Shafer_MEA_dev_per_burst_interspike_interval: CCTE's Neural Network Formation Assay for Burst Interspike Interval, Shafer Lab (AID 2284044)
Method in brief: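 Readout is the average time between spikes inside single-electrode bursts, taken as a well mean across bursting electrodes. Cortical neurons from rat developed networks on MEA plates under continuous 12-day exposure; recordings on days 5, 7, 9 and 12 were integrated by trapezoidal AUC.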

[16] = CCTE_Shafer_MEA_dev_burst_duration_mean: CCTE's Neural Network Formation Assay for Mean Burst Duration, Shafer Lab (AID 2284045)
Method in brief: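 Primary rat cortical neurons on PEI-coated 16-electrode MEA wells, exposed from plating through day 12 with compound renewed at DIV 5 and 9; spontaneous activity recorded days 5, 7, 9, 12. Well-mean burst duration collapsed as trapezoidal AUC, fitted for loss versus DMSO.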

[17] = CCTE_Shafer_MEA_dev_interburst_interval_mean: CCTE's Neural Network Formation Assay for Mean Interburst Interval, Shafer Lab (AID 2284046);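 further: well-mean interburst interval of bursting electrodes as AUC over four recording days; curve fitted for decrease in interburst interval relative to DMSO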
Method in brief: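 Developing rat cortical networks on 48-well MEAs receive compound from the day of plating. Burst intervals from each active electrode are averaged per well, and AUC over the recording days is fitted in the negative direction against DMSO.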

[18] = CCTE_Shafer_MEA_dev_inter_network_spike_interval_mean: CCTE's Neural Network Formation Assay for Mean Inter-network Spike Interval, Shafer Lab (AID 2284047)
Method in brief: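 Rat cortical cultures, 1.5 x 10^5 cells/well on 48-well MEA plates; continuous exposure days 0–12, medium and compound refreshed DIV 5, 9. Mean time between consecutive network-spike peaks; AUC across DIV 5/7/9/12; DMSO baseline, negative fitting direction.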

[19] = CCTE_Shafer_MEA_dev_network_spike_number: CCTE's Neural Network Formation Assay for Number of Network Spikes, Shafer Lab (AID 2284048)
Method in brief: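 Primary rat cortical neurons were seeded at 1.5 x 10^5 cells/well on PEI-coated 16-electrode MEA wells with laminin, exposed from plating day 0, compound renewed at DIV 5 and 9. Network spikes were recorded on days 5, 7, 9, 12 and summarized as trapezoidal AUC versus DMSO.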

[20] = CCTE_Shafer_MEA_dev_network_spike_peak: CCTE's Neural Network Formation Assay for Mean Number of Electrodes in Network Spike, Shafer Lab (AID 2284049)
Method in brief: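 Continuous 12-day exposure of rat cortical cultures, starting at plating, on MEA plates. Endpoint: electrodes participating in network-spike peaks, AUC across DIV 5–12, DMSO as negative control.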

[21] = CCTE_Shafer_MEA_dev_spike_duration_mean: CCTE's Neural Network Formation Assay for Mean Spike Duration, Shafer Lab (AID 2284051);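 further: mean network spike duration pooled as area under curve over DIV 5 to 12 recordings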
Method in brief: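 Readout is the average length of network spikes, clustered firing across electrodes, summed over DIV 5, 7, 9 and 12 as area under the curve. Neurons from rat cortex developed networks on MEA plates under continuous 12-day exposure.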

[22] = CCTE_Shafer_MEA_dev_network_spike_duration_std: CCTE's Neural Network Formation Assay for Standard Deviation of Network Spike Duration, Shafer Lab (AID 2284052);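 further: area under curve of spike duration SD across recording days 5 to 12; hits are decreases in network spike duration SD versus DMSO vehicle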
Method in brief: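 Read-out is the trapezoidal area-under-the-curve across recordings made on days 5, 7, 9 and 12, fitted in the negative direction against DMSO baseline. Neurons were primary rat cortical cells treated from day 0, with treatment renewed at each feed.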

[23] = CCTE_Shafer_MEA_dev_per_network_spike_spike_number_mean: CCTE's Neural Network Formation Assay for Mean Number of Spikes in a Network Spike, Shafer Lab (AID 2284053)
Method in brief: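 Continuous twelve-day exposure of developing rat cortical networks grown over 16 microelectrodes per well; spontaneous firing is captured at four time points, and the per-network-spike spike number is integrated over development by trapezoidal AUC.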

[24] = CCTE_Shafer_MEA_dev_per_network_spike_spike_percent: CCTE's Neural Network Formation Assay for Percent of Spikes in a Network Spike, Shafer Lab (AID 2284054)
Method in brief: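 Primary rat cortical neurons on 16-electrode MEA wells (PEI-coated, laminin at plating), exposed from day 0 with renewal at DIV 5 and 9; spikes within 0.05 s of network-spike peaks over total spikes, AUC across days 5, 7, 9, 12.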

[25] = UKN5_HCS_SBAD2_cell_viability: Viability Assessment in the University of Konstanz (UKN) Leist Lab Neurite Outgrowth Assay in human iPSC-derived immature Dorsal Root Ganglia Neurons (UKN5) (AID 2284056)
Method in brief: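 iPSC-derived immature peripheral neurons (SBAD2) seeded on Matrigel with CHIR99021, SU5402 and DAPT, dosed 1 h later for 24 h. Viability from Hoechst H-33342 and calcein-AM live staining, high-content imaging; bidirectional fit versus DMSO.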

[26] = CCTE_Shafer_MEA_dev_LDH: CCTE's Lactate Dehydrogenase Assay for Cytotoxicity in the Neural Network Formation Assay, Shafer Lab (AID 2284068; active means hit-call score of the fitted dose curve at least 0.9, where 1 is the maximum;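 further: exposure for twelve days from plating with re-dosing on DIV 5 and 9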)
Method in brief: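 Cytotoxicity companion to network-formation recordings: rat cortical neurons received compound over 12 days of development, re-dosed at DIV 5 and 9 feeds. Viability was inferred from LDH enzyme activity relative to DMSO.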

[27] = UKN5_HCS_SBAD2_neurite_outgrowth: University of Konstanz (UKN) Leist Lab Neurite Outgrowth Assay in human iPSC-derived immature Dorsal Root Ganglia Neurons (UKN5) (AID 2284070); details: actives raise or lower the signal
Method in brief: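 SBAD2 iPSC-derived immature peripheral neurons on Matrigel, 100.000 cells/cm2, medium with CHIR99021 (1.5 uM), SU5402 (5 uM), DAPT (5 uM); compound added 1 h post-seeding for 24 h. Calcein-AM neurite area by high-content imaging; Hoechst H-33342 viability; bidirectional fit vs DMSO.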

Measured: outcome

Cellular tumor antigen p53 (Homo sapiens), sequence (P04637 whole entry, looked up): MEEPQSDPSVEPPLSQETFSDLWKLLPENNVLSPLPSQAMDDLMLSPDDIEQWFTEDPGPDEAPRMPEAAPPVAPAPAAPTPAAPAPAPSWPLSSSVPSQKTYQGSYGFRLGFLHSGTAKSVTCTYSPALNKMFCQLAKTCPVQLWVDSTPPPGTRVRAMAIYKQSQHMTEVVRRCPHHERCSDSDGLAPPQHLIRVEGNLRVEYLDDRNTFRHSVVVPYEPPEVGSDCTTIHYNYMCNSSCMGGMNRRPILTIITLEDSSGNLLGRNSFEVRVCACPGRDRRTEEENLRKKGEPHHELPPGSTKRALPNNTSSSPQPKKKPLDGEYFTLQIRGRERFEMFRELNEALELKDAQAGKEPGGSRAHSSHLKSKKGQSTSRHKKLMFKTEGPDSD

C[C@@H]1C[C@H]2[C@@H]3CCC4=CC(=O)C=C[C@]4(C)[C@@]3(F)[C@@H](O)C[C@]2(C)[C@@]1(O)C(=O)CO
inactive: [1] | [2] | [3] | [4] | [5] | [6] | [7] | [8] | [9] | [10] | [11] | [12] | [13] | [14] | [15] | [16] | [17] | [18] | [19] | [20] | [21] | [22] | [23] | [24] | [25] | [26] | [27]
